Test results: PubChem BioAssay (NCI)
This is part of a sample that, as a whole, favours compounds with a hit. Of some 79,000 tested, about 15% had one in any assay. Calls of active or inactive are those of the source. Cut-off read from the data, not from the text of the source: active = growth inhibition above about 70%; inactive = the rest.

Assay: NCI Yeast Anticancer Drug Screen. Data for the bub3 strain (AID 167)
Settings: S. cerevisiae bub3 mutant strain, stronger effect = higher value
Protocol: Growth inhibition of yeast strains with defined genetic alterations is measured as a screen for potential anti-cancer activity. Selected strains with alterations in DNA damage repair or cell cycle control were exposed to compounds and growth inhibition was measured relative to vehicle treated controls. The strain used in this assay is bub3

[1] = at 5.0 µM (retest, dose inferred, filed as 0.5)
[2] = at 50.0 µM (retest, dose inferred, filed as 5.0)

Measured: growth inhibition

Cc1cc(CO)c(O)c(CNCc2cc(C)cc(CO)c2O)c1
active: at 100.0 µM 98%
inactive: at 1.2 µM -14% | at 3.7 µM -6% | [1] -21% | at 11.0 µM -13% | at 33.0 µM -13% | [2] 52% | at 50.0 µM 68.8%

CC(C)OC(=O)Oc1ccccc1OC(=O)OC(C)C
inactive: at 1.2 µM 0% | at 3.7 µM 0% | [1] 15% | at 11.0 µM 4% | at 33.0 µM 7% | [2] 8% | at 50.0 µM 15.7% | at 100.0 µM 9%

CCCCc1cc(O)ccc1O
inactive: at 1.2 µM -9% | at 3.7 µM -1% | [1] -63% | at 11.0 µM -5% | at 33.0 µM 5% | [2] 3% | at 50.0 µM 27.6% | at 100.0 µM 19%

Oc1ccc(NCn2c(=S)sc3ccccc32)cc1
inactive: at 1.2 µM 14% | at 3.7 µM 32% | [1] 32% | at 11.0 µM 26% | at 33.0 µM 68%
active: [2] 98% | at 50.0 µM 73.2% | at 100.0 µM 98%

[O-][n+]1c2ccc(O)cc2nc2ccc(Cl)cc21
active: at 50.0 µM 78.8%
inactive: at 1.2 µM 5% | at 3.7 µM 2% | [1] -7% | at 11.0 µM 23% | at 33.0 µM 41% | [2] 11% | at 100.0 µM 59%
